These are literature values, as cited in PubChem BioAssay AID977611.

In all, about 3,900 compounds went through this assay and about 3,900 (100%) were called active. No cut-off is given here; in the data, nearly all actives have Kd up to about 4200 µM. The set was probably picked from earlier hits. The list shows a part of the results. Numbered stars: 1 amine (or outer) side, 2 acyl side, 3 side chain; on linkers, the order of the positions; unused ones are H or OH. Starred links: 1 amine or outer side, 2 acyl side, 3 side chain; linkers in the order of their positions; H or OH if unused. Where a SMILES comes first, the peptide text is derived from it. Non-standard residues stand in square brackets, D forms with d. Square brackets hold non-standard residues; d marks the D form. Residues, ends and D or L forms follow the SMILES beside them. Peptide text beside a SMILES is read from it. [ ]: non-standard residue; d: D form. X1 = O=C([C@H](Cc1ccc(O[P+](O)(O)O)cc1)N[*:1])[*:2]; Orn(CH(NH2)2) = NC(N)NCCC[C@H](N)C(=O)O; Pro(4,5-dehydro) = O=C(O)[C@@H]1CC=CN1

As usually defined, the Kd is the concentration at which binding is half-saturated.

A short description of this data set: PubChem AID 977611. To be noted: PDB protein-ligand complexes, literature Kd.

Consider `CSCC[C@H](NC(=O)[C@@H]1CCCN1C(=O)[C@H](CC(N)=O)NC(=O)[C@@H]1CCCN1C(=O)[C@H](Cc1cnc[nH]1)NC(=O)[C@@H](N)CC(C)C)C(=O)N[C@@H](Cc1ccc(O[P+](O)(O)O)cc1)C(=O)N[C@@H](C)C(=O)N[C@@H](CCCNC(N)N)C(=O)O` (H-LHPNPM[X1]A[Orn(CH(NH2)2)]-OH), for which, where the note is “protein: Protein Dok7(PH-PTB), PDB entry 3ml4”, the Kd was 4700 nM (active).

As for `NC(N)NCCC[C@H](N)C(=O)N[C@@H](CO)C(=O)N[C@@H](Cc1ccccc1)C(=O)N[C@@H](CO[P+](O)(O)O)C(=O)N[C@@H](CCC(=O)O)C(=O)N1CCC[C@H]1C(=O)N[C@@H](Cc1ccccc1)C(=O)NCC(=O)O`, the Kd (protein: 14-3-3 protein epsilon, PDB entry 3ual) is 1550 nM (active). Turning to `C[C@H](N)C(=O)N[C@@H](CS)C(=O)N[C@@H](CO[P+](O)(O)O)C(=O)N1CCC[C@H]1C(=O)N[C@@H](CCC(N)=O)C(=O)N[C@@H](Cc1ccccc1)C(=O)NCC(=O)O`, for the setting “protein: Breast cancer type 1 susceptibility protein, PDB entry 4igk”, the Kd is 28200 nM (active).

For the compound `CC[C@H](C)[C@H](NC(=O)[C@H](CCCNC(N)N)NC(=O)[C@H](CC(N)=O)NC(=O)[C@H](Cc1ccccc1)NC(=O)[C@@H](NC(=O)[C@@H]1CCCN1C(=O)[C@H](CC(C)C)NC(=O)[C@H](CCCNC(N)N)NC(=O)[C@@H](N)CCCNC(N)N)[C@@H](C)CC)C(=O)N[C@@H](CO)C(=O)N[C@H](C(=O)N[C@@H](CO)C(=O)O)C(C)C` (H-[Orn(CH(NH2)2)][Orn(CH(NH2)2)]LPIFN[Orn(CH(NH2)2)]ISVS-OH), for the setting “protein: CCR4-NOT transcription complex subunit 1, PDB entry 4j8s”, the Kd was 2000 nM (active).

Take `CC(C)[C@H](NC(=O)[C@@H]1CCCN1C(=O)[C@H](CO[P+](O)(O)O)NC(=O)[C@@H](N)CCCNC(N)N)C(=O)N[C@@H](Cc1ccccc1)C(=O)N[C@@H](CO)C(=O)O`: the Kd (protein: Breast cancer type 1 susceptibility protein, PDB entry 4ifi) was 3340 nM (active). In the case of `CC(C)C[C@H](NC(=O)CNC(=O)[C@H](CC(N)=O)NC(=O)[C@@H](N)Cc1ccccc1)C(=O)N[C@H](C(=O)N[C@@H](CO[P+](O)(O)O)C(=O)N1CCC[C@H]1C(=O)N[C@@H](CCC(N)=O)C(=O)N[C@@H](CCCNC(N)N)C(=O)N[C@@H](CO[P+](O)(O)O)C(=O)O)[C@@H](C)O`, under “protein: Saccharomyces cerevisiae Skp1 and Cdc4 (263-744), PDB entry 3v7d”, the dissociation constant Kd was 410 nM (active). Take `CC(C)C[C@H](NC(=O)[C@H](CCCNC(N)N)NC(=O)[C@H](Cc1ccccc1)NC(=O)[C@@H](N)CC(C)C)C(=O)N[C@@H](CCCNC(N)N)C(=O)N[C@@H](Cc1c[nH]cn1)C(=O)N[C@@H](Cc1ccccc1)C(=O)N1CCC[C@H]1C(=O)N[C@@H](CS)C(=O)NCC(=O)N[C@@H](CC(N)=O)C(=O)N[C@H](C(=O)N[C@@H](CC(N)=O)C(=O)N[C@@H](Cc1ccc(O)cc1)C(=O)NCC(=O)N[C@@H](Cc1ccc(O)cc1)C(=O)N[C@@H](CCC(N)=O)C(=O)N[C@@H](CCC(N)=O)C(=O)N[C@@H](CCC(N)=O)C(=O)O)C(C)C` (HELM PEPTIDE1{L.F.[NC(N)NCCC[C@H](N[*:1])C(=O)[*:2]].L.[NC(N)NCCC[C@H](N[*:1])C(=O)[*:2]].H.F.P.C.G.N.V.N.Y.G.Y.Q.Q.Q}$$$$V2.0): the Kd (protein: PTB domain of SNT-2, PDB entry 2kup) is 200 nM (active). In the case of `C[C@H](NC(=O)[C@H](CCC(=O)O)NC(=O)[C@@H]1CCCN1C(=O)[C@H](Cc1ccccc1)NC(=O)[C@@H](NC(=O)[C@@H]1CCCN1C(=O)[C@H](CO[P+](O)(O)O)NC(=O)[C@H](CCC(N)=O)NC(=O)[C@@H]1CCCN1)[C@@H](C)O)C(=O)NCC(=O)O`, the Kd (protein: Breast cancer type 1 susceptibility protein(BRCA1), PDB entry 3coj) was 5200 nM (active). `CC(C)C[C@H](NC(=O)[C@H](CC(C)C)NC(=O)[C@H](CCC(=O)O)NC(=O)[C@@H]1CC=CN1C(=O)[C@H](C)NC(=O)[C@@H]1CCCN1)C(=O)NCC(=O)O` (H-PA[Pro(4,5-dehydro)]ELLG-OH): the dissociation constant (Kd) (protein: anti-hinge rabbit antibody 2095-2, PDB entry 4o4y) was 15.5 nM (active). With `CC(C)C[C@H](NC(=O)[C@H](CC(N)=O)NC(=O)[C@H](Cc1ccccc1)NC(=O)[C@@H](N)CO)C(=O)N[C@@H](C)C(=O)N1CCC[C@H]1C(=O)N[C@@H](CC(C)C)C(=O)NCC(=O)N[C@@H](CCCNC(N)N)C(=O)N[C@@H](CCCNC(N)N)C(=O)N[C@@H](CCCNC(N)N)C(=O)N[C@H](C(=O)N[C@@H](CCC(N)=O)C(=O)N[C@@H](CO)C(=O)N[C@@H](CCC(N)=O)C(=O)O)C(C)C` (H-SFNLAPLG[Orn(CH(NH2)2)][Orn(CH(NH2)2)][Orn(CH(NH2)2)]VQSQ-OH), the Kd (protein: Telomeric repeat-binding factor 2(TRF2 TRFH domain), PDB entry 3bu8) is 120 nM (active).

As for `CC[C@H](C)[C@H](NC(=O)[C@@H](NC(=O)[C@@H](N)CC(C)C)C(C)C)C(=O)N[C@@H](C)C(=O)NCC(=O)N[C@@H](CC(N)=O)C(=O)N1CCC[C@H]1C(=O)N[C@@H](C)C(=O)N[C@@H](Cc1ccc(O[P+](O)(O)O)cc1)C(=O)N[C@@H](CCCNC(N)N)C(=O)N[C@@H](CO)C(=O)O` (H-LVIAGNPA[X1][Orn(CH(NH2)2)]S-OH), the Kd (protein: PTB domain of insulin receptor substrate-1(IRS-1), PDB entry 1irs) is 6000 nM (active). `OC[C@H]1O[C@H](O[C@H]2[C@H](O)[C@@H](O)[C@@H](O[C@H]3[C@H](O)[C@@H](O)[C@@H](O[C@H]4[C@H](O)[C@@H](O)[C@@H](O)O[C@@H]4CO)O[C@@H]3CO)O[C@@H]2CO)[C@H](O)[C@@H](O)[C@@H]1O`: under “protein: Outer membrane protein SusF, PDB entry 4fe9”, the Kd is 990000 nM (active).
